Experimental data reported in PubChem BioAssay AID602449 (Sanford-Burnham Center for Chemical Genomics, 2012).
Out of some 360,000 compounds screened, about 5,000 (1.4%) were called active.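 The calls were made as follows: active = inhibition of 50% or more, scaled per plate between neutral and stimulator controls; inactive = the rest.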 Only a selection was taken, and actives are over-represented in it overall.

test: blockers of Ca2+-induced mitochondrial swelling – biochemical, isolated mouse mitochondria, absorbance, primary screen (AID 602449); conditions: 30 min, at 10 µM, active compounds read high;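 also: 0% = DMSO wells given calcium and 100% = 1 mM EGTA wells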

| SMILES | inhibition |
| --- | --- |
| CC(C)C[C@H](NC(=O)C1CC(=O)N(c2ccc3c(c2)OCCO3)C1)C(=O)NC1CCCC1 (stereo partly drawn) | -0.1% (inactive) |
| CSc1sc(C(=O)NNC(=O)c2ccc(Cl)cc2)c2c1C=CCC2 | 3% (inactive) |
| CCOC(=O)Nc1ccc2c(c1)N(C(=O)CCCl)c1ccccc1[S@]2=O | -1.2% (inactive) |
| CC(C)(C)c1cc(NC(=O)NN2CCOCC2)nn1-c1c(Cl)cc(Cl)cc1Cl | -1.3% (inactive) |
| CCCCCc1c(-c2ccc(OC)c(OC)c2)ncn1CCc1ccccc1OC | 5.6% (inactive) |
| CC(C)(C)c1cc[n+](-c2[nH]c(=O)sc2/C=N/N=C(\[O-])c2ccccc2)cc1 | -1.9% (inactive) |
| CCc1cc2c(SCC(=O)Nc3ncc(Cl)c(C)c3Cl)ncnc2s1 | 46.1% (inactive) |
| CSCCC(NC(=O)c1cc([N+](=O)[O-])cc([N+](=O)[O-])c1)c1nc2ccccc2[nH]1 (stereo not drawn) | 50.8% (active) |
| CCOC(=O)c1ccc(N/C(=N/S(=O)(=O)c2ccccc2)c2ccccc2)cc1 | 1.7% (inactive) |
| COc1cc(SC)ccc1C(=O)Nc1nc(C)cs1 | 0.2% (inactive) |
| CN1CCC(N(C)C(=O)c2ccc(Cl)c(S(=O)(=O)Nc3ccc(Cl)cc3)c2)CC1 | -0.7% (inactive) |
| CCOc1ccc(OCC)c(NC(=O)CN(C)S(=O)(=O)c2cccc3nsnc23)c1 | -0.3% (inactive) |
| COC(=O)c1ccc(C(=O)NC2CC(C)(C)Cc3c2cnn3-c2ccc(F)cc2)nc1 (stereo not drawn) | -1.7% (inactive) |
| COc1nc(NC2CCCCC2)nc(N2CCCCCC2)n1 | 20.8% (inactive) |
| CC1CCN(c2ccc(-c3ccc(NC(=O)c4ccco4)cc3)nn2)CC1 | 0.3% (inactive) |
| CCC(=O)OCc1c(C(F)(F)F)nn(C)c1Oc1cccc(C(F)(F)F)c1 | 1.5% (inactive) |
| O=C(CCl)Nc1ccc(Sc2ccc(NC(=O)CCl)cc2)cc1 | 6% (inactive) |
| Cc1ccccc1OCCOc1ccc([N+](=O)[O-])cc1/C=N/n1cnnc1 | 3.3% (inactive) |
| Cc1c(C)c(C)c(S(=O)(=O)N2CCC3(CC2)OCCO3)c(C)c1C | -0.6% (inactive) |
| Cc1cc(C(=O)NCCc2ccc(Cl)cc2)n(-c2ccccc2)n1 | 1% (inactive) |
| CCCCOC(=O)CCCc1ccc([N+](=O)[O-])cc1[N+](=O)[O-] | 1.5% (inactive) |
| Cc1ccc(C(=O)Nc2nnc(C3=COCCO3)o2)cc1C | -0.8% (inactive) |
| CC1=C(C(=O)N(C)C)CC(CC(=O)NCCc2ccccn2)C(=O)N1CCC1=CCCCC1 (stereo not drawn) | -0.3% (inactive) |
| O=C(Nc1ccc2cn[nH]c2c1)c1ccc(S(=O)(=O)N2CCOCC2)cc1 | -4.1% (inactive) |
| Cc1ccc(-c2nc(C)sc2CC(=O)OCC(=O)Nc2c(F)cccc2F)cc1 | 0.8% (inactive) |

| SMILES | inhibition |
| --- | --- |
| Cc1ccc(C(=O)Nc2c(-c3ccccc3)[nH][nH]c2=O)cc1 | -0.8% (inactive) |
| O=C(Nc1ccc(OC(F)(F)F)cc1)c1ccc2c(c1)no[n+]2[O-] | 82.5% (active) |
| COc1ccc(NS(=O)(=O)c2cc(NC(=O)CC(=O)c3ccc([N+](=O)[O-])cc3)ccc2C)cc1 | 73% (active) |
| Cc1cc(C)c(NC(=O)c2oc3ccccc3c2COc2ccccc2)c(C)c1 | 1.5% (inactive) |
| Cc1ccccc1C1CC(c2cccs2)=NN1S(C)(=O)=O (stereo not drawn) | -0.3% (inactive) |
| Cc1cc(Cl)c(S(=O)(=O)NCCC(=O)O)cc1OCC(N)=O | -1.7% (inactive) |
| Cc1nc2c(OCC(=O)C(C)(C)C)cccn2c1N(C)Cc1cccs1 | 2.6% (inactive) |
| CC(C)(C)NC(=O)NC(=O)COC(=O)Cc1c(F)cccc1Cl | 2% (inactive) |
| COc1cccc(NC(=O)C(Sc2nnnn2C)c2ccccc2)c1 (stereo not drawn) | -1.4% (inactive) |
| CCOC(=O)c1ccccc1NC(=O)CSc1nc2c(sc(=S)n2CC)c(=O)[nH]1 | 5.4% (inactive) |
| COc1cccc(NC(=O)COc2cc(C)cc3oc(=O)cc(C)c23)c1 | 0.4% (inactive) |
| COC(=O)c1c(C)[nH]c(C(=O)/C=C/c2ccc(Cl)cc2)c1C | 102% (active) |
| O=C(COc1ccc(S(=O)(=O)N2CCOCC2)cc1Cl)N1CCOCC1 | 0.5% (inactive) |
| O=C(Nc1ccccc1)Nc1nnc(COc2ccccc2F)s1 | 69.5% (active) |
| O=S(=O)(NC(=S)Nc1ccccc1)c1ccc(F)cc1 | -0.7% (inactive) |
| CCCN=C1NC(=O)C(CC(=O)NCCc2ccc(OC)c(OC)c2)S1 (stereo not drawn) | -0.3% (inactive) |
| O=C(Nc1cccc(S(=O)(=O)Nc2ccc(Cl)cc2)c1)c1ccc2c(c1)OCCO2 | 77.8% (active) |
| COc1ccc(S(=O)(=O)N(C)CC(=O)N2CCCC2)cc1 | -2.1% (inactive) |
| O=S(=O)(Nc1ccccc1Br)c1cccs1 | 1.3% (inactive) |
| Cc1ccn(CC(=O)NC2CCCN(Cc3ccccc3F)C2)n1 (stereo not drawn) | 0.4% (inactive) |
| NC1=NC[C@@H](Cc2ccc(O)cc2)N1CC1CCCCC1 | 0.7% (inactive) |
| Cc1ccc(NC(=O)C(=O)NCC2CCN(C(=O)c3cccc([N+](=O)[O-])c3)CC2)cc1 | -2.2% (inactive) |
| Brc1ccc(CSc2ccc(-c3ccco3)nn2)cc1 | 57.6% (active) |
| C=CCN(CC=C)S(=O)(=O)c1ccc(C(=O)Nc2nc3c(s2)CCc2ccccc2-3)cc1 | -1.2% (inactive) |
| CC(=O)NS(=O)(=O)c1ccc2c(c1)Cc1cc(S(=O)(=O)NC(C)=O)ccc1-2 | 0.4% (inactive) |

| SMILES | inhibition |
| --- | --- |
| O=C(COC(=O)c1ccccc1NC(=O)c1ccco1)Nc1ccc2c(c1)OC(F)(F)O2 | 60.9% (active) |
| COc1cccc(C(O)c2nc3ccccc3n2C)c1 (stereo not drawn) | -0.2% (inactive) |
| CCCOc1ccc(C(=O)C(CCC(CNCC)C(=O)c2ccc(OCCC)cc2)CNCC)cc1 (stereo not drawn) | 73.6% (active) |
| COc1ccccc1Nc1ncc(C(C)=O)c(C)n1 | -2.1% (inactive) |
| CCOC(=O)N1CCC(Nc2c(NCCCN3CCN(c4ccc(OC)cc4)CC3)c(=O)c2=O)CC1 | 2.4% (inactive) |
| CCc1cccc(CC)c1NC(=O)COc1ccccc1C(=O)c1cc(C#N)c(=O)n(C2CCCCC2)c1 | 1% (inactive) |
| O=C(Nc1ccc(Cl)cc1)c1csc([C@@H]2O[C@H](CO)[C@H](O)[C@H](O)[C@H]2O)n1 | -4.4% (inactive) |
| N#Cc1cccc(Nc2c3c(nc4ccccc24)CCCC3)c1 | 6.5% (inactive) |
| COc1ccc(OCCCC(=O)OC(C)C(=O)Nc2ccccc2[N+](=O)[O-])cc1 (stereo not drawn) | 0.5% (inactive) |
| Cc1ccc(NC(=O)CN(C)CC(=O)Nc2cccc(F)c2)cc1[N+](=O)[O-] | 97.2% (active) |
| O=C(NCCOc1ccccc1Cl)C(=O)Nc1ccccc1 | -1.3% (inactive) |
| Fc1cccc2ncnc(OCc3ccccc3)c12 | 0.3% (inactive) |
| O=C1CCC(C(=O)N2CCCCO2)CN1Cc1cccc(C(F)(F)F)c1 (stereo not drawn) | 0.5% (inactive) |
| O=C(Cn1cnc2ccccc2c1=O)NCC1COc2ccccc2O1 (stereo not drawn) | -0.6% (inactive) |
| O=S(=O)(c1ccccc1)N1CCC(c2ccccc2)CC1 | 1.4% (inactive) |
| CSc1ccc(/C=C2\NC(=O)NC2=O)cc1 | 0.6% (inactive) |
| CN(C)Cc1c(C#N)c2ccccc2n1C | -1.4% (inactive) |
| CCNCCC(=O)N1c2ccccc2Sc2ccc(NC(=O)OCC)cc21 | 75.6% (active) |
| COc1ccc(CCN=C2SCC(=O)N2C)cc1OC | -1.1% (inactive) |
| Cc1cccc(-c2nc3ccc(C(=O)NCCN4CCN(C)CC4)cc3nc2-c2cccc(C)c2)c1 | 55.9% (active) |
| Cc1ccc(-c2noc(CCC(=O)Nc3ccccc3N3CCN(C)CC3)n2)cc1 | 79.9% (active) |
| CCc1cccc(NC(=S)N(CCN(C)C)C2CCN(C(C)C)CC2)c1 | -1.2% (inactive) |
| O=C(NNc1c2ccccc2nc2ccccc12)c1cc2ccccc2cc1O | 104% (active) |
| O=C(NCCN1C(=O)S/C(=C\c2cccnc2)C1=O)c1cccc(OC(F)F)c1 | 2.4% (inactive) |
| S=C(NCc1ccco1)Nc1ccc2c(c1)OCCO2 | -2.6% (inactive) |

| SMILES | inhibition |
| --- | --- |
| CCCCN(C(=O)/C=C/c1ccco1)c1c(N)n(CC(C)C)c(=O)[nH]c1=O | 0% (inactive) |
| CC12CN3CCN(CC(C3)/C1=N\NC(=O)c1ccccc1N)C2 | 2.6% (inactive) |
| CCC(C)[C@H]1COCCS(=O)(=O)N1Cc1ccc(C)cc1 (stereo partly drawn) | -0.2% (inactive) |
| Cc1c(NC(=O)c2coc(=O)c(Br)c2)c(=O)n(-c2ccccc2)n1C | 0.9% (inactive) |
| Cc1cccc(COc2ccccc2/C=N/Nc2ccc([N+](=O)[O-])cc2)c1 | 69.1% (active) |
| CCc1nc2c(OCc3ccc(Cl)cc3Cl)cccn2c1N(C)C(=O)C(C)C | -3.5% (inactive) |
| NNC(=O)COc1ccc(C2SCCS2)cc1 | -1% (inactive) |
| Cc1cc(C)cc(OCC(=O)Nc2ccc(S(=O)(=O)Nc3ccccn3)cc2)c1 | 3.7% (inactive) |
| CCCCN1C(=O)C(=O)N(CC(=O)Nc2cccc(C(C)=O)c2)C1=O | 0.4% (inactive) |
| Cc1cc([N+](=O)[O-])ccc1NCc1cccc([N+](=O)[O-])c1 | 6.8% (inactive) |
| COc1ccc(C(=O)COC(=O)CN2C(=O)C3CC=CCC3C2=O)c(OC)c1 (stereo not drawn) | -2.3% (inactive) |
| CCOC(=O)C1C(=O)OC2(CCCC2)C1C(=O)OCC (stereo not drawn) | -1.2% (inactive) |
| Cc1nn(Cc2ccccc2)c2c1C(c1ccccc1)C(C#N)=C(N)O2 (stereo not drawn) | 81.3% (active) |
| Cc1cc(Cl)c2oc(C(=O)NC(C)c3ccncn3)c(C)c2c1 (stereo not drawn) | -0.4% (inactive) |
| CC1=C(C(=O)NC2CC(C)(C)Cc3c2cnn3-c2ccc(C)cc2)OCCO1 (stereo not drawn) | -0.2% (inactive) |
| Cc1ccc(N(Cc2cc(=O)[nH]c3ccccc23)C(=O)CCl)cc1 | -0.5% (inactive) |
| COc1ccc(S(=O)(=O)N2CCC(C(=O)NCCC(=O)Nc3ccccc3OC)CC2)cc1 | 1% (inactive) |
| CC1CCN(C2=NC(=O)/C(=C/c3cn[nH]c3-c3ccccc3)S2)CC1 | 0.6% (inactive) |
| O=[N+]([O-])c1cc(Cl)cc(/C=N/NC(=S)Nc2cc(S(=O)(=O)N3CCOCC3)ccc2Cl)c1O | 76.5% (active) |
| O=C(C/C(=N\NC(=O)c1ccccc1Br)C(F)(F)F)c1cccs1 | 59.2% (active) |
| O=C(Nc1ccc(Cl)cc1)Nc1ccc(Oc2cccnc2)nc1 | 82.5% (active) |
| CCc1ccc(C(=O)NNC(=O)C2CCN(c3ncnc4sc(C)c(C)c34)CC2)cc1 | -0.3% (inactive) |
| Cc1ccc(NC(=O)Nc2ccc3oc(C)nc3c2)cc1 | -2.9% (inactive) |
